# Records with an inconclusive call do not appear. Active and inactive are the calls of the source. How the source made its calls: active means hit-call score of the fitted dose curve at least 0.9, where 1 is the maximum; inconclusive means response in the unintended direction; inactive means score below 0.9.
# How the values were obtained:
# [1] = biological target: Serine/threonine-protein phosphatase PP1-alpha catalytic subunit (Homo sapiens) (UniProt P62136); assay: NVS_ENZ_hPPP1CA: NovaScreen (NVS) Enzymatic Assay for human Protein Phosphatase 1 Aatalytic subunit Alpha (PPP1CA) (AID 2283200)
# Method in brief: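 Recombinant enzyme activity read by fluorescence with electrophoretic mobility shift separating substrate from product, 1.33 h after dosing; loss of signal vs DMSO baseline. Primary screen in duplicate at 25 uM; actives retested in concentration-response up to 50 uM.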
# [2] = biological target: human Phosphodiesterase 10 (PDE10), PDE10A (gene 10846) (UniProt Q9Y233); assay: NVS_ENZ_hPDE10: NovaScreen (NVS) Enzymatic Assay for human Phosphodiesterase 10 (PDE10) (AID 2283195)
# Method in brief: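 PDE10A, cell-free; 1 h incubation; fluorescence intensity + electrophoretic mobility shift separating substrate/product; DMSO = baseline; 25 uM duplicate primary, CRC up to 50 uM.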
# [3] = biological target: Tyrosine-protein phosphatase non-receptor type 12 (Homo sapiens) (UniProt Q05209); assay: NVS_ENZ_hPTPN12: NovaScreen (NVS) Enzymatic Assay for human Protein Tyrosine Phosphatase Non-receptor Type 12 (PTPN12) (AID 2283204)
# Method: (§1) NVS_ENZ_hPTPN12 is a biochemical, single-readout assay that uses extracted gene-proteins in a cell-free assay. Measurements were taken 1.33 hours after chemical dosing in a 384-well plate.NVS_ENZ_hPTPN12 is one of one assay component(s) measured or calculated from the NVS_ENZ_hPTPN12 assay. It is designed to make measurements of enzyme activity, a form of enzyme reporter, as detected with fluorescence intensity signals by Fluorescence and electrophoretic mobility shift technology.Data from the assay component NVS_ENZ_hPTPN12 was analyzed into 1 assay endpoint. This assay endpoint, NVS_ENZ_hPTPN12, was analyzed in the positive analysis fitting direction relative to DMSO as the negative control and baseline of activity. Using a type of enzyme reporter, loss-of-signal activity can be used to understand changes in the enzymatic activity as they relate to the gene PTPN12. Furthermore, this assay endpoint can be referred to as a primary readout, because this assay has produced multiple assay endpoints where this one serves a enzymatic activity function. To generalize the intended target to other relatable targets, this assay endpoint is annotated to the phosphatase intended target family, where the subfamily is non-receptor tyrosine phosphatase. […]
# [4] = biological target: human Phosphoinositide 3-kinase alpha (PI3Ka), PIK3CA (gene 5290) (UniProt P42336); assay: NVS_ENZ_hPI3Ka: NovaScreen (NVS) Enzymatic Assay for human Phosphoinositide 3-kinase alpha (PI3Ka) (AID 2283196)
# Method in brief: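 Fluorescence/mobility-shift readout of substrate conversion by recombinant enzyme, 1 h post-dosing. Primary screen in duplicate at 25 uM; actives (e.g. ≥30% inhibition) retested in singleton concentration-response, top concentration 50 uM.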
# [5] = biological target: human Phosphatase and Tensin Homolog (PTEN), PTEN (gene 5728) (UniProt P60484); assay: NVS_ENZ_hPTEN: NovaScreen (NVS) Enzymatic Assay for human Phosphatase and Tensin Homolog (PTEN) (AID 2283203)
# Method: NVS_ENZ_hPTEN is a biochemical, single-readout assay that uses extracted gene-proteins in a cell-free assay. Measurements were taken 1 hour after chemical dosing in a 384-well plate.NVS_ENZ_hPTEN is one of one assay component(s) measured or calculated from the NVS_ENZ_hPTEN assay. It is designed to make measurements of enzyme activity, a form of enzyme reporter, as detected with fluorescence intensity signals by Fluorescence and electrophoretic mobility shift technology.Data from the assay component NVS_ENZ_hPTEN was analyzed into 1 assay endpoint. This assay endpoint, NVS_ENZ_hPTEN, was analyzed in the positive analysis fitting direction relative to DMSO as the negative control and baseline of activity. Using a type of enzyme reporter, loss-of-signal activity can be used to understand changes in the enzymatic activity as they relate to the gene PTEN. Furthermore, this assay endpoint can be referred to as a primary readout, because this assay has produced multiple assay endpoints where this one serves a enzymatic activity function. To generalize the intended target to other relatable targets, this assay endpoint is annotated to the phosphatase intended target family, where the subfamily is dual-specific phosphatase.
# Binding assays used specific radioligands (tritiated, iodinated) with non-radioactive competitive displacement ligands in agonist or antagonist protocols (as indicated) and various reference compounds and inhibitors to titrate specific binding to receptors and transporters. Most enzyme assays (CYPs, kinases, phosphatases, proteases, HDACs) used recombinant protein and specific substrates (fluorescence mostly, some colorimetric and radioactive) and inhibitors, followed by a biochemical separation of substrate and product. All assays for the biochemical HTS were initially run in duplicate at a single concentration (10 uM for CYP450 assays and 25 uM for all others). […] Each assay was run with positive and negative controls, and concurrent controls on every plate. The follow-up (secondary) screen tested active chemical-pairs in concentration series, as well as a few additional assays not tested in the primary screen, some selected negative inactives, and several cases re-run in the concentration series for confirmatory purposes.
# [6] = biological target: human Phosphodiesterase 5 (PDE5), PDE5A (gene 8654) (UniProt O76074); assay: NVS_ENZ_hPDE5: NovaScreen (NVS) Enzymatic Assay for human Phosphodiesterase 5 (PDE5) (AID 2283194)
# Method in brief: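 Recombinant human PDE5 with specific substrate, read 1 h after dosing by fluorescence with electrophoretic mobility-shift separation of substrate and product. Initial single-concentration duplicate screen at 25 uM, actives followed in concentration series; loss of activity versus DMSO.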
# [7] = biological target: Tyrosine-protein phosphatase non-receptor type 13 (Homo sapiens) (UniProt Q12923); assay: NVS_ENZ_hPTPN13: NovaScreen (NVS) Enzymatic Assay for human Protein Tyrosine Phosphatase Non-receptor Type 13 (PTPN13) (AID 2283205)
# Method in brief: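 Cell-free assay of recombinant human PTPN13 with a fluorescent substrate, product separated by electrophoretic mobility shift and read 0.5 h after dosing. Primary screen at 25 uM in duplicate, then concentration-response up to 50 uM. Loss of signal fitted against DMSO.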
# [8] = biological target: human Protein Phosphatase, Mg2+/Mn2+ Dependent 1A (PPM1A), PPM1A (gene 5494) (UniProt P35813); assay: NVS_ENZ_hPPM1A: NovaScreen (NVS) Enzymatic Assay for human Protein Phosphatase, Mg2+/Mn2+ Dependent 1A (PPM1A) (AID 2283198)
# Method in brief: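 Cell-free recombinant PPM1A phosphatase assay with fluorescent substrate, read 1 h after dosing by electrophoretic mobility shift. Chemicals screened in duplicate at 25 uM, then in concentration-response up to 50 uM; loss of activity versus DMSO.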
# [9] = biological target: human Protein Tyrosine Phosphatase Non-receptor Type 1 (PTPN1), PTPN1 (gene 5770) (UniProt P18031); assay: NVS_ENZ_hPTPN1: NovaScreen (NVS) Enzymatic Assay for human Protein Tyrosine Phosphatase Non-receptor Type 1 (PTPN1) (AID 2283201)
# Method: as §1, with “NVS_ENZ_hPTPN1” for “NVS_ENZ_hPTPN12”, “plate.NVS_ENZ_hPTPN1” for “plate.NVS_ENZ_hPTPN12”, “NVS_ENZ_hPTPN1,” for “NVS_ENZ_hPTPN12,”, “PTPN1.” for “PTPN12.”
# [10] = biological target: human Phosphodiesterase 4A1 (PDE4A1), PDE4A (gene 5141) (UniProt P27815); assay: NVS_ENZ_hPDE4A1: NovaScreen (NVS) Enzymatic Assay for human Phosphodiesterase 4A1 (PDE4A1) (AID 2283191)
# Method in brief: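 Cell-free recombinant human PDE4A1 with fluorescent substrate; product separated by electrophoretic mobility shift, 1 h. Screened at 25 uM, then up to 50 uM in concentration-response; loss of signal fitted against DMSO.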
# Sequence of human Phosphodiesterase 10 (PDE10), PDE10A (gene 10846) (Q9Y233 whole entry, looked up): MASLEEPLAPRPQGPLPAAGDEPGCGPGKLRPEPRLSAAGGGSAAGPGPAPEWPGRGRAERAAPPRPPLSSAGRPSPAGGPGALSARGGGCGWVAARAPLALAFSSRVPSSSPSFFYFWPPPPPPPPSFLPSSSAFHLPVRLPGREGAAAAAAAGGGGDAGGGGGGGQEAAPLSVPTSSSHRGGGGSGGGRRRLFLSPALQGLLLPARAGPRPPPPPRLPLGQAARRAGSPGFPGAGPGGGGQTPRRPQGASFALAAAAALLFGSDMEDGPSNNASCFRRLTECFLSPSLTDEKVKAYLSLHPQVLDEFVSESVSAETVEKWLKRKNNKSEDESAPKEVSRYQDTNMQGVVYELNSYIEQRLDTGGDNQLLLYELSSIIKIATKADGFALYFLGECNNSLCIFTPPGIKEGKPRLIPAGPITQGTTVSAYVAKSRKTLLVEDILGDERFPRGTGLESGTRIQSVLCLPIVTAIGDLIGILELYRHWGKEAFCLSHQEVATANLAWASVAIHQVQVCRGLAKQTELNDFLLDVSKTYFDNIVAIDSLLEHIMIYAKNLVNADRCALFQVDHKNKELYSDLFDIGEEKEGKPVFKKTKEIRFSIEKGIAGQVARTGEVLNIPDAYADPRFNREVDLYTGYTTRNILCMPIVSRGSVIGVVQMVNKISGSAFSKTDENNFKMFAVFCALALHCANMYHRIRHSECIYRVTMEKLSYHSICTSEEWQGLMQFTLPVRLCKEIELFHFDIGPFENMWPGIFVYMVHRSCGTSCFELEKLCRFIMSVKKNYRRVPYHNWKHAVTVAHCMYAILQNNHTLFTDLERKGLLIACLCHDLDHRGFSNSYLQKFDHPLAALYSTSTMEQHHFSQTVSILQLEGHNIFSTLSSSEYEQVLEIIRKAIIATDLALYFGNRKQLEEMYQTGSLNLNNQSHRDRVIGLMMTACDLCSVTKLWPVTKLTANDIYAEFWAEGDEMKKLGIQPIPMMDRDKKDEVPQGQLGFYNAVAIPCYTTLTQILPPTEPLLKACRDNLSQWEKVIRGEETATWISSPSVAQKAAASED
# Sequence of human Phosphoinositide 3-kinase alpha (PI3Ka), PIK3CA (gene 5290) (P42336 whole entry, looked up): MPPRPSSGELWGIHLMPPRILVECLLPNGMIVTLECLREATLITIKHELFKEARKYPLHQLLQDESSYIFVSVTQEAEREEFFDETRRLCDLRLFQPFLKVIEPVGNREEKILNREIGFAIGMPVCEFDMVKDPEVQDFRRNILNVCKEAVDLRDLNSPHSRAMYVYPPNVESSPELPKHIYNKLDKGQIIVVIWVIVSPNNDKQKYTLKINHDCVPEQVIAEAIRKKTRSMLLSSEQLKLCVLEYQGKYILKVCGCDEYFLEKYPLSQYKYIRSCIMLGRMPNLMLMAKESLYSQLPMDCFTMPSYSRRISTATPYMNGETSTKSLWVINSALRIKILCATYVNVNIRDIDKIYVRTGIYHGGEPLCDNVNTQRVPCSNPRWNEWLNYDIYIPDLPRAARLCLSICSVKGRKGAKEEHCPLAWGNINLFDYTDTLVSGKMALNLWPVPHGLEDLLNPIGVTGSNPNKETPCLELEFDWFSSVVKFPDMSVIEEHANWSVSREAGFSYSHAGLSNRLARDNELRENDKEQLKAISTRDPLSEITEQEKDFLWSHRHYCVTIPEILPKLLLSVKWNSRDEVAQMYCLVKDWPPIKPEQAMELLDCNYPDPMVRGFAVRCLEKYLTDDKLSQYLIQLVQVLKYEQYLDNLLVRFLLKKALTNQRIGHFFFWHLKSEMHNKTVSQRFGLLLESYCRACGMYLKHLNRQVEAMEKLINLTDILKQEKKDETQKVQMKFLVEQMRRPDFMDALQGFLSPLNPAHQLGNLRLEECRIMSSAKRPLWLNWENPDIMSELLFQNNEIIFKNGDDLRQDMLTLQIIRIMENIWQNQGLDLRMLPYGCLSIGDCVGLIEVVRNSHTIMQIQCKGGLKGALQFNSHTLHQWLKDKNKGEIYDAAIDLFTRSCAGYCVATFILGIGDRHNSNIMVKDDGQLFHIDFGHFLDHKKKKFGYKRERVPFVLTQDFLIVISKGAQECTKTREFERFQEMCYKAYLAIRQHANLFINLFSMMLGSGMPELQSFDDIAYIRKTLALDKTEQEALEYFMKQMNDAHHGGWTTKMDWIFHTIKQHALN
# Sequence of human Phosphatase and Tensin Homolog (PTEN), PTEN (gene 5728) (P60484 whole entry, looked up): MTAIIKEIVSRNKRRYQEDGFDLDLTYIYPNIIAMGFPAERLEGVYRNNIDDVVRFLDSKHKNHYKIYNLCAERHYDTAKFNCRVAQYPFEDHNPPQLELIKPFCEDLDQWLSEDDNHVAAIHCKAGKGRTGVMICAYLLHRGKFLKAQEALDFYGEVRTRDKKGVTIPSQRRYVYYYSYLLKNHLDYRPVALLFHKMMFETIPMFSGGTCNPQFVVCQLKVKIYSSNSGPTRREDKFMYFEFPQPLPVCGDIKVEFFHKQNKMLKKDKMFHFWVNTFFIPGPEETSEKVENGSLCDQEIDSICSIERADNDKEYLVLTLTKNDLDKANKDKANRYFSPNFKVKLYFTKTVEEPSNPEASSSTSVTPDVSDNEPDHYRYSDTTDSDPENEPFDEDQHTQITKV
# Sequence of human Protein Tyrosine Phosphatase Non-receptor Type 1 (PTPN1), PTPN1 (gene 5770) (P18031 whole entry, looked up): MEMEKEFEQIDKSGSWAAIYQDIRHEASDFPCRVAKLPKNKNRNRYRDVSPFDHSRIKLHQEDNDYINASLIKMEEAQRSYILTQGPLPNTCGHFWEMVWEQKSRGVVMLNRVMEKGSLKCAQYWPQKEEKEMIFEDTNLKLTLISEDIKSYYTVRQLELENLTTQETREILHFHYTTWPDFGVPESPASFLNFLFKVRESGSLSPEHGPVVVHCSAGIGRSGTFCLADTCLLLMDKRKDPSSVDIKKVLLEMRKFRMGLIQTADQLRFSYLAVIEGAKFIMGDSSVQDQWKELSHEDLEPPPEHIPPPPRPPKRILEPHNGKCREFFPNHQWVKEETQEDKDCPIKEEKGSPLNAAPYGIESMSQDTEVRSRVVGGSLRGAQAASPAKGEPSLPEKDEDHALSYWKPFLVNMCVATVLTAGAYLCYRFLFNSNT
# Sequence of Tyrosine-protein phosphatase non-receptor type 12 (Homo sapiens) (Q05209 whole entry, looked up): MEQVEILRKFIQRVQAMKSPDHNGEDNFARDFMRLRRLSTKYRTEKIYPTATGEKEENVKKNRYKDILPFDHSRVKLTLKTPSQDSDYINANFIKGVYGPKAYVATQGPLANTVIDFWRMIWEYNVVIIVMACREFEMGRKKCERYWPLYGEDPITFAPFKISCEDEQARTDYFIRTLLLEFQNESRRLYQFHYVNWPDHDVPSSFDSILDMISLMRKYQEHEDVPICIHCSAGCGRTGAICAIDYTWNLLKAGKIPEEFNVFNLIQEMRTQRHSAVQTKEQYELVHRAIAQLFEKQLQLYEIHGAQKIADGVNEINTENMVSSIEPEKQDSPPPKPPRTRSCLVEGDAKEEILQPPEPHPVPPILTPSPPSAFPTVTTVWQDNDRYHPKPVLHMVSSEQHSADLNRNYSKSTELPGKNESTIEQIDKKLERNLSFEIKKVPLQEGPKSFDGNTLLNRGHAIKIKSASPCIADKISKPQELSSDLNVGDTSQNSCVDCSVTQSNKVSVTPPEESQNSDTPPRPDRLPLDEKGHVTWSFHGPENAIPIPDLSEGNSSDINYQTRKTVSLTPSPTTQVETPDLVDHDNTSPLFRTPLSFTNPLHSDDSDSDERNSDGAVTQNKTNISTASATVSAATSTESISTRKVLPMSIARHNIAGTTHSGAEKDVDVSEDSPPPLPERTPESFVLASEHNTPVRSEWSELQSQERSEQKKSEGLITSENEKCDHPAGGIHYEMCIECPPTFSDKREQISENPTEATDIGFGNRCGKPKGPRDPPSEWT
# Sequence of Serine/threonine-protein phosphatase PP1-alpha catalytic subunit (Homo sapiens) (P62136 whole entry, looked up): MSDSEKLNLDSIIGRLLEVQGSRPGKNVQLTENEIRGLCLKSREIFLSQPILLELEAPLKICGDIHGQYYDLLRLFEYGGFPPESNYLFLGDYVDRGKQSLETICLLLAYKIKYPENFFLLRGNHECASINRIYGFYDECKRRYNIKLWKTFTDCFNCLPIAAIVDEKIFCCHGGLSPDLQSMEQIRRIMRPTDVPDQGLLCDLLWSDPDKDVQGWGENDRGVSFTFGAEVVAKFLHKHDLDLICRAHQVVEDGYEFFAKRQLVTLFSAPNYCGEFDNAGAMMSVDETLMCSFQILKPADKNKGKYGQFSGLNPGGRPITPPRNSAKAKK
# Sequence of human Phosphodiesterase 4A1 (PDE4A1), PDE4A (gene 5141) (P27815 whole entry, looked up): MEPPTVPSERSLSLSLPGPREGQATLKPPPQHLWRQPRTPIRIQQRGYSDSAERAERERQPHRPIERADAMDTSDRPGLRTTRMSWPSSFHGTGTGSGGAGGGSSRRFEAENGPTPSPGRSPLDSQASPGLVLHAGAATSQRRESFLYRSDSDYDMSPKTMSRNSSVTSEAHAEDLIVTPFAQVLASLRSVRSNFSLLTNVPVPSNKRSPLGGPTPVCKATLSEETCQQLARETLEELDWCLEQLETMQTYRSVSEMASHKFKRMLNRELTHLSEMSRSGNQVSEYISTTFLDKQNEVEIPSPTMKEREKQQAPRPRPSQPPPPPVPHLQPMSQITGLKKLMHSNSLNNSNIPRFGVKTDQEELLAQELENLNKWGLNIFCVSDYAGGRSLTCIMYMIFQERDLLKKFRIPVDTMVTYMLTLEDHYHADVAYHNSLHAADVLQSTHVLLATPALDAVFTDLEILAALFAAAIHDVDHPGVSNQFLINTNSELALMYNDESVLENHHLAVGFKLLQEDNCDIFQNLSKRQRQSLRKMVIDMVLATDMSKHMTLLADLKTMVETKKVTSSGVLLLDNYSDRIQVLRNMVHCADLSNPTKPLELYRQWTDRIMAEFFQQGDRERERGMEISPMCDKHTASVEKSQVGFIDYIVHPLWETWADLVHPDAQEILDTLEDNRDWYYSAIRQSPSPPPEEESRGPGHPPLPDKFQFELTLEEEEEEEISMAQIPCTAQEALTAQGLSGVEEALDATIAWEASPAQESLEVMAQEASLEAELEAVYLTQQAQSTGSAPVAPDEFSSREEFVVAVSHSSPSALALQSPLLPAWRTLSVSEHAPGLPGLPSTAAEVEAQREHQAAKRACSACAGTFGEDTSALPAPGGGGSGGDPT
structure (smiles),measurement,setting,value
CCC(C)(C)c1ccc(O)c(C(C)(C)CC)c1,outcome,[1],inactive
ClC1=C(Cl)[C@]2(Cl)[C@@H]3[C@@H](Cl)[C@@H](Cl)C[C@@H]3[C@@]1(Cl)C2(Cl)Cl,outcome,[2],inactive
CCOC(=O)Nc1cccc(OC(=O)Nc2ccccc2)c1,outcome,[3],inactive
O=C(Cl)c1ccc(Cl)cc1,outcome,[2],inactive
C(=NC1CCCCC1)=NC1CCCCC1,outcome,[4],inactive
CC(Br)C(=O)O (stereo not drawn),outcome,[2],inactive
COP(=S)(OC)Oc1cc(Cl)c(Cl)cc1Cl,outcome,[4],inactive
same,outcome,[5],inactive
Nc1cccc2ccccc12,AC50,[2],9.86 µM (active)
CN(CCCC(=O)c1cccnc1)N=O,outcome,[2],inactive
same,AC50,[5],0.00229 µM (active)
CC(C)c1ccc(CO)cc1,outcome,[2],inactive
CC(C)(C)CC(C)(C)c1ccc(O)cc1,outcome,[6],inactive
O=Cc1cccc(Oc2ccccc2)c1,outcome,[2],inactive
CC(C)(c1ccccc1)c1ccc(O)c(C(C)(C)c2ccccc2)c1,outcome,[7],inactive
COc1cccc(C=O)c1,outcome,[2],inactive
O=C(c1ccccc1)C(Cl)Cl,AC50,[5],14.1 µM (active)
Nc1ncc([N+](=O)[O-])s1,outcome,[2],inactive
Nc1ccc(-c2ccc(N)c(Cl)c2)cc1Cl,outcome,[4],inactive
N#CCc1ccc(Cl)cc1,AC50,[5],1.32 µM (active)
Cc1ccccc1N,outcome,[4],inactive
ClCCBr,outcome,[2],inactive
same,AC50,[4],383 nM (active)
Nc1ccc(Cl)cc1C(=O)c1ccccc1,outcome,[2],inactive
CC(=O)[O][Hg][c]1ccccc1,outcome,[6],inactive
same,outcome,[8],inactive
same,AC50,[9],9.68 µM (active)
same,AC50,[3],16 µM (active)
same,AC50,[7],5.38 µM (active)
CCN1CCC2(CC1)COc1cc3c(cc12)N(C(=O)c1ccc(-c2ccc(-c4nnc(C)o4)cc2C)cc1)CC3,AC50,[10],10.2 µM (active)
same,outcome,[6],inactive
COC[C@H](C)N(C(=O)CCl)c1c(C)csc1C,outcome,[5],inactive
COP(=S)(OC)Oc1c(Cl)cc(C)cc1Cl,outcome,[4],inactive
CCNc1nc(NC(C)(C)C)nc(SC)n1,outcome,[4],inactive
CC(C)C1CCC(Cc2ccc(Cl)cc2)C1(O)Cn1cncn1 (stereo not drawn),outcome,[4],inactive
O=[N+]([O-])c1ccc2c3c(cccc13)CC2,outcome,[4],inactive
O=C(Nc1ccc2[nH]ccc2c1)c1cc2cc(F)ccc2n1Cc1cccc(F)c1,outcome,[9],inactive
CCCCC(CC)CO[N+](=O)[O-] (stereo not drawn),outcome,[2],inactive
